Values without a mark were called inactive. Calls of active or inactive are those of the source. Unless noted, no stated cut-off is given here; in the data, active means inhibition above about 30%; inactive means the rest.
What was measured:
[1] = biological target: Nuclear receptor coactivator 3 (Homo sapiens) (UniProt Q9Y6Q9); test: NCOA3 GAL4-fusion reporter inhibition – cell-based, luminescence, quadruplicate, confirmation (AID 588792;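 active means mean inhibition over 43.08%, the solvent-only control mean plus 3 SD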;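 further: 0% = DMSO treated cells and 100% = gossypol at 36 µM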); details: HEK293 GAL4-SRC3 luciferase reporter, at 3.6 µM, stronger effect = higher value
Sequence of Nuclear receptor coactivator 3 (Homo sapiens) (Q9Y6Q9 whole entry, looked up, the tested form may be a part): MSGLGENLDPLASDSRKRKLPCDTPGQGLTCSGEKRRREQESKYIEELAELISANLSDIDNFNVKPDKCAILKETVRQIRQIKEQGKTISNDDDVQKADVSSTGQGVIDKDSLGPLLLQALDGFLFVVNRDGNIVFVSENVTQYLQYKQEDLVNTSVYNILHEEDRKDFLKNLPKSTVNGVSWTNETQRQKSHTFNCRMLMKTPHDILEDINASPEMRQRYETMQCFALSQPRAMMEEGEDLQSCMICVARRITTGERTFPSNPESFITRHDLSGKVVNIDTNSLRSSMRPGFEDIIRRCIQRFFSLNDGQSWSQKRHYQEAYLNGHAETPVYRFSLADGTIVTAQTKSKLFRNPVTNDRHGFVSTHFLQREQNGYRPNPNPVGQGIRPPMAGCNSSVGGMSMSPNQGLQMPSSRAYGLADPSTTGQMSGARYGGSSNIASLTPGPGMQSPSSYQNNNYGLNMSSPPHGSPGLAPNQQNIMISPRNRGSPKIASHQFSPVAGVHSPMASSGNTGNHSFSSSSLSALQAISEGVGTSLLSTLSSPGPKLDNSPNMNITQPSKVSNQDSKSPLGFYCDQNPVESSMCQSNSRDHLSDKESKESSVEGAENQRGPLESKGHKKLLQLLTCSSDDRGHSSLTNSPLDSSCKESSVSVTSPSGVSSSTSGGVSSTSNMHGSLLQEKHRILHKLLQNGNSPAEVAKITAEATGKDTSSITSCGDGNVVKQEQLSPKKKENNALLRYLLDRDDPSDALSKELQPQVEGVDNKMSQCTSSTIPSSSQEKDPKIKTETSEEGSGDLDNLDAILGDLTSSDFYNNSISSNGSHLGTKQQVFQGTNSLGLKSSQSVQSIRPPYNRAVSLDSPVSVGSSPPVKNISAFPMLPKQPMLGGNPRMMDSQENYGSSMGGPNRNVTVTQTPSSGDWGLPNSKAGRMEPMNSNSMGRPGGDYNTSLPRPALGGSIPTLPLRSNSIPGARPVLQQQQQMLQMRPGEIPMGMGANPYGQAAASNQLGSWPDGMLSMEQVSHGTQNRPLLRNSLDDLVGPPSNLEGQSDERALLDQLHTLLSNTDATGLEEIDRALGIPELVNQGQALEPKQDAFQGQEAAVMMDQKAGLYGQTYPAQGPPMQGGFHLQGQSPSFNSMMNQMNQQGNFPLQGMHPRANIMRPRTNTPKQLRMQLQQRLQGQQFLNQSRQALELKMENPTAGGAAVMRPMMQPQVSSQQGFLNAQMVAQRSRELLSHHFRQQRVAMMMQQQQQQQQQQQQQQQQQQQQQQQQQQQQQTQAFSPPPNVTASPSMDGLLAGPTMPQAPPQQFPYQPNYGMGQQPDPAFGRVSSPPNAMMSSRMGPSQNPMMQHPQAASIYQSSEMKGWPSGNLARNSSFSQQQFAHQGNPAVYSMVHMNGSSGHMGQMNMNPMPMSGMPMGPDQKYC

[2] = test system: transactivating tegument protein VP16 (Human herpesvirus 1), Gal4-VP16 luciferase reporter; test: repression of VP16-driven luciferase reporter – cell-based, luminescence, high throughput, counter-screen for SRC3 inhibitor project (AID 588794); details: mammalian cells, at 3.6 µM, stronger effect = higher value

In the case of `CCCNc1nc(OC(C(F)(F)F)C(F)(F)F)nc(OC(C(F)(F)F)C(F)(F)F)n1`, the inhibition [1] is reported as 7.26% and the inhibition [2] is reported as -8.01%.

In the case of `Cc1c(Cl)cccc1NC(=O)CCC(=O)N/N=C/c1ccc[nH]1`, the inhibition [1] is reported as 13.6% and the inhibition [2] is reported as 14.5%.

`COc1ccc(C(=O)Nc2nc(-c3ccccn3)cs2)cc1S(=O)(=O)N1CCOCC1` gave an inhibition [1] of 18.3% and an inhibition [2] of -11.1%.

In the case of `COc1ccc(O)c(-c2[nH]ncc2C(=O)c2ccccc2)c1`, the inhibition [1] is reported as 26.3% and the inhibition [2] is reported as 18.6%.

`Cc1ccc(NS(=O)(=O)c2ccc(OCC(=O)NCc3ccncc3)cc2)cc1` showed an inhibition [1] of 8.87% and an inhibition [2] of 6.6%.

In the case of `COc1cc(C(=O)N/N=C/c2coc3ccc(Cl)cc3c2=O)ccc1O`, the inhibition [1] is reported as 24.2% and the inhibition [2] is reported as 15.9%.

`Cc1ccnc(OC(C(=O)O)C(OCc2ccccc2)(c2ccccc2)c2ccc(C(F)(F)F)cc2)n1` (centres undefined) was tested, and the inhibition [1] was 8.84% and the inhibition [2] was 12.4%.

`CC(=O)c1cccc(NC(=O)c2cc(S(=O)(=O)N3CCOCC3)cs2)c1` gave an inhibition [1] of 2.71% and an inhibition [2] of 1.82%.

In the case of `O=C(Cn1cnc([N+](=O)[O-])n1)N/N=C/c1cc(Cl)ccc1O`, the inhibition [1] is reported as 20.3% and the inhibition [2] is reported as 27.4%.

In the case of `Cc1ccccc1NC(=O)C(=Cc1ccc(C(=O)O)cc1)C(=O)Nc1ccccc1C`, the inhibition [1] is reported as 27.8% and the inhibition [2] is reported as 43.2% (active).

`Cc1[nH]n(-c2ccccc2)c(=O)c1/C=N/Nc1nncc(-c2ccccc2)n1` was tested, and the inhibition [1] was 74.3% (active) and the inhibition [2] was 67.5% (active).

For `CC(=O)c1c(C)[nH]c(C(=O)OCC(=O)Nc2c(C)cccc2C)c1C`, the inhibition [1] was 16.8% and the inhibition [2] was 13.5%.
